Laboratory results published in PubChem BioAssay (NCATS).
Records with an inconclusive call do not appear. Active and inactive are the calls of the source. Unless noted, calls follow the shape of the dose curve; as a rule, active = well fitted curve in the direction sought with a large enough effect; inconclusive = small, poorly fitted or top-dose-only effect, or another doubt; inactive = no such curve, though single readings can be large; an effect the other way counts as inactive or inconclusive.

Experiments:
[1] = molecular target: Lysosomal acid glucosylceramidase (Homo sapiens) (UniProt P04062); assay: Glucocerebrosidase-p2 (AID 348; in the data active = potency below about 10 µM; also: potency is read from the fitted curve at half-maximal effect); conditions: purified GBA, blue fluorogenic substrate, 40 min
How it was run: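 Compounds titrated from 0.6 nM upwards against 0.2 nM enzyme in pH 5.9 citric acid/KH2PO4, taurocholate, tween-20; blue fluorogenic substrate 80 uM, 40 min room temperature, stopped and read Ex 365/Em 440 for AC50.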

[2] = AP1 Signaling Pathway (AID 357; active = well fitted curve in either direction with a large enough effect, not every such curve was filed as active; also: % is scaled to controls: 0 for no effect and ±100 for the full control effect); conditions: ME-180 AP-1-bla reporter, EGF-induced, beta-lactamase ratio, 5 h; at 7.69 µM (top of the series) unless noted
How it was run: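 In this screen, ME-180 cells in Opti-MEM with 0.5% dialyzed FBS received EC50 EGF and compound titrations for 5 h. AP-1 reporter beta-lactamase was detected via CCF4 ratio, giving AC50 for positive and negative modulators.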

[3] = NFAT Signaling Pathway (AID 444; active = well fitted curve in either direction with a large enough effect, not every such curve was filed as active;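 also: carbachol stimulus at about its EC50 of 1 µM final; % is scaled to controls: 0 for no effect and ±100 for the full control effect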); conditions: Jurkat NFAT-bla M1, carbachol, beta-lactamase ratio, 5 h; at 7.69 µM (top of the series) unless noted
How it was run: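 Jurkat cells carrying an NFAT-driven β-lactamase reporter and co-transfected muscarinic M1 receptor were treated with compound plus carbachol (1 uM final, an EC50 level) for 5 h at 37 °C. CCF4 loading followed for 1 h at RT; 460/530 nm ratio gave %activity.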

[4] = Stat Signaling Pathway (AID 446; active = well fitted curve in either direction with a large enough effect, not every such curve was filed as active;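 also: ME-180 cervical cancer cells given 40 pM IL-6 alongside compound; SIE-controlled beta-lactamase reporter measured as 460/530 nm FRET emission ratio; % is scaled to controls: 0 for no effect and ±100 for the full control effect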); conditions: ME-180 SIE beta-lactamase reporter, IL-6 stimulated, 5 h; at 7.69 µM (top of the series) unless noted
How it was run: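 ME-180 SIE-bla cells; overnight plating; cpd + IL-6 40 pM, 5 h, 37 C; LiveBLAzer 2.5 h RT; 460/530 nm emission ratio. Normalized to 300 pM IL-6 and 125 nM JAK inhibitor controls.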

[5] = molecular target: Glucocorticoid receptor (Homo sapiens) (UniProt P04150); assay: GR-GFP Redistribution (AID 450;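 active = compounds whose dose series gives a full or clear partial fitted curve of increased nuclear translocation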; also: potency is read from the fitted curve at half-maximal effect); conditions: U2OS GR-GFP nuclear translocation, laser cytometry, 2 h
[6] = molecular target: Glucocorticoid receptor (Homo sapiens) (UniProt P04150); assay: GR-EFC Redistribution (AID 451; calls by dose curve; also: potency is read from the fitted curve at half-maximal effect); conditions: CHO-K1 GR-EFC translocation, beta-gal luminescence, 2 h
How it was run: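 CHO-K1 cells stably expressing nuclear-localized β-gal enzyme acceptor and GR fused C-terminally to the enzyme donor fragment; ligand-driven nuclear translocation restores β-gal by complementation. Compounds titrated up to 46 uM final, 2 h at 37 °C; luminescence read.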

[7] = molecular target: Mitogen-activated protein kinase 10 (Mus musculus) (UniProt Q61831); assay: JNK3 AlphaScreen Assay (AID 530; active = well fitted curve in either direction with a large enough effect, not every such curve was filed as active;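 also: kinase came from lysate of stimulated human HepG2 cells; signal reports phosphorylation of biotinylated GST-cJun 1-79 at Ser73 with 10 µM ATP; % is scaled to controls: 0 for no effect and ±100 for the full control effect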); conditions: JNK3 lysate, c-Jun phosphorylation; series mostly up to 11.4 µM
How it was run: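 Inhibitors reduce antibody binding to phosphorylated biotin-cJun, lowering AlphaScreen luminescence. Lysates from HepG2 cells pre-activated by IL-1beta plus TNF-alpha supplied JNK3; compounds were titrated.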

[8] = molecular target: 3',5'-cyclic-AMP phosphodiesterase 4B (Homo sapiens) (UniProt Q07343); assay: qHTS Assay for Inhibitors of PDE-IV (AID 607; active = well fitted activation curve with a large enough effect in the main read-out, with a control signal flat, not every such curve was filed as active; also: % of control where 0% means no effect); conditions: HEK293 ACTOne CNG channel cells, membrane potential fluorescence; series mostly up to 22.9 µM
How it was run: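 ACTOne HEK293 cells carry a modified cAMP-gated CNG channel and express endogenous PDE4; plated 1000 cells/well, compounds up to 22.9 uM final. Membrane-potential dye fluorescence (ex 535/em 590) was read; parental cells received 10 uM forskolin + 100 uM RO 20-1724.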

[9] = molecular target: ATP-dependent 6-phosphofructokinase (Trypanosoma brucei brucei) (UniProt O15648); assay: qHTS Assay to Find Inhibitors of T. brucei phosphofructokinase: hit validation (AID 492961); conditions: T. brucei PFK, ADP-Glo luminescence; series mostly up to 51.4 µM
How it was run: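 Percent activity derived from corrected luminescence, normalized between 0x and 1x enzyme controls, then fitted to concentration-response curves. Conditions: 1.25 nM PFK, 0.1 mM ATP, 0.5 mM F6P, 45 min RT.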

[10] = molecular target: Ubiquitin carboxyl-terminal hydrolase 1 (Homo sapiens) (UniProt O94782); assay: Inhibitors of USP1/UAF1: Pilot qHTS (AID 504865); conditions: purified USP1/UAF1, Ub-rhodamine cleavage fluorescence; series mostly up to 114 µM;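 also: rhodamine fluorescence freed from ubiquitin-rhodamine substrate followed over time; top concentration of the series differs between compounds; % is scaled to controls: 0 for no effect and ±100 for the full control effect; nearly all actives have a fitted effect of over 35% in size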
How it was run: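 Kinetic fluorescence assay: 1nM USP1/UAF1, 15 min compound preincubation, then 150nM Ub-Rho; 480/540 nm.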

[11] = molecular target: Luciferin 4-monooxygenase (Photinus pyralis) (UniProt P08659); assay: Biochemical firefly luciferase enzyme assay for NPC (AID 624030);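 also: purified P. pyralis luciferase at 10 nM with luciferin and ATP substrate; 0% = DMSO and -100% = full luciferase inhibition by PTC124 control; nearly all actives have a fitted effect of over 70% in size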; conditions: purified P. pyralis luciferase, luminescence, 5 min; series mostly up to 58.6 µM
How it was run: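 Counter-screen for direct inhibition of the luciferase enzyme by approved-drug library compounds, run at 10 nM enzyme in 50 mM Tris acetate (final). Luminescence was read within 5 min of enzyme-buffer addition and normalized to PTC124 versus DMSO (0%).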

[12] = S16 Schwann cell viability assay (CellTiter-Glo assay) (AID 624031); conditions: S16 rat Schwann cells viability, 24 h; series mostly up to 57.5 µM;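 also: cellular ATP luminescence as a viability measure; plate controls were DMSO-treated cells for no effect and cell-free wells for full effect; nearly all actives have a fitted effect of over 70% in size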
How it was run: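 Native S16 rat Schwann cells, 500-750 cells/well in DMEM with 10% FBS, dosed with compound after overnight culture and incubated 24h at 37 degree Celsius/5% CO2. Viability by CellTiter-Glo luminescence; % activity normalized to no-cell wells and DMSO-treated cells.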

[13] = S16 Schwann cell PMP22 intronic element firefly luciferase assay (AID 624032); conditions: S16 rat Schwann cells, PMP22 element FLuc, 24 h; series mostly up to 57.5 µM;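 also: plate controls were DMSO for no effect and PTC124 positive control mean for full effect; nearly all actives have a fitted effect of over 30% in size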
How it was run: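 Rat S16 Schwann cells stably carrying a PMP22 intronic element-driven Fluc reporter were seeded overnight, then exposed to compounds for 24 h at 37 °C. Luminescence was normalized to PTC124 (positive control) and DMSO (0% activity).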

[14] = S16 Schwann cell PMP22 intronic element beta-lactamase assay (AID 624044; calls by dose curve;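 also: 0% = DMSO and -100% = potassium clavulanate positive control; nearly all actives have a fitted effect of over 15% in size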); conditions: S16 rat Schwann cells, PMP22 element beta-lactamase FRET, 24 h; series mostly up to 38.3 µM
How it was run: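 Rat S16 Schwann cells with beta-Lac driven by a PMP22 intronic element, compound-treated 24 h at 37 °C. LiveBLAzer FRET B/G read: 460 nm normalized to potassium clavulanate vs DMSO; 535 nm FRET as viability; concentration-effect curves classified.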

[15] = qHTS profiling for inhibitors of Plasmodium falciparum proliferation (AID 504749);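 also: 0% = DMSO vehicle and full inhibition = artemisinin control; nearly all actives have a fitted effect of over 60% in size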; conditions: P. falciparum in erythrocytes, SYBR Green DNA, 72 h, at 28.7 µM (top of the series)
How it was run: (§1)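 Parasite proliferation within erythrocytes, 72 h exposure. Endpoint: SYBR Green I fluorescence after overnight lysis at room temperature. Controls: 0.29 uM artemisinin, DMSO.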

[16] = test system: 3D7; assay: as above; conditions: P. falciparum in erythrocytes, SYBR Green DNA, 72 h; series mostly up to 28.7 µM
How it was run: as §1

[17] = test system: 7G8; assay: as above; conditions: P. falciparum in erythrocytes, SYBR Green DNA, 72 h; series mostly up to 28.7 µM
How it was run: as §1

[18] = test system: AA1029; assay: as above; conditions: P. falciparum in erythrocytes, SYBR Green DNA, 72 h; series mostly up to 28.7 µM
How it was run: as §1

[19] = test system: AS120; assay: as above; conditions: P. falciparum in erythrocytes, SYBR Green DNA, 72 h; series mostly up to 28.7 µM
How it was run: as §1

[20] = test system: ATS189; assay: as above; conditions: P. falciparum in erythrocytes, SYBR Green DNA, 72 h; series mostly up to 28.7 µM
How it was run: as §1

[21] = test system: ATS95; assay: as above; conditions: P. falciparum in erythrocytes, SYBR Green DNA, 72 h; series mostly up to 28.7 µM
How it was run: as §1

[22] = test system: C2A; assay: as above; conditions: P. falciparum in erythrocytes, SYBR Green DNA, 72 h; series mostly up to 28.7 µM
How it was run: as §1

[23] = test system: CP185; assay: as above; conditions: P. falciparum in erythrocytes, SYBR Green DNA, 72 h; series mostly up to 28.7 µM
How it was run: as §1

[24] = test system: CP191; assay: as above; conditions: P. falciparum in erythrocytes, SYBR Green DNA, 72 h; series mostly up to 28.7 µM
How it was run: as §1

[25] = test system: CP192; assay: as above; conditions: P. falciparum in erythrocytes, SYBR Green DNA, 72 h; series mostly up to 28.7 µM
How it was run: as §1

[26] = test system: CP194; assay: as above; conditions: P. falciparum in erythrocytes, SYBR Green DNA, 72 h; series mostly up to 28.7 µM
How it was run: as §1

[27] = test system: CP201; assay: as above; conditions: P. falciparum in erythrocytes, SYBR Green DNA, 72 h; series mostly up to 28.7 µM
How it was run: as §1

[28] = test system: CP203; assay: as above; conditions: P. falciparum in erythrocytes, SYBR Green DNA, 72 h; series mostly up to 28.7 µM
How it was run: as §1

[29] = test system: CP211; assay: as above; conditions: P. falciparum in erythrocytes, SYBR Green DNA, 72 h; series mostly up to 28.7 µM
How it was run: as §1

[30] = test system: CP215; assay: as above; conditions: P. falciparum in erythrocytes, SYBR Green DNA, 72 h; series mostly up to 28.7 µM
How it was run: as §1

[31] = test system: CP217; assay: as above; conditions: P. falciparum in erythrocytes, SYBR Green DNA, 72 h; series mostly up to 28.7 µM
How it was run: as §1

[32] = test system: CP237; assay: as above; conditions: P. falciparum in erythrocytes, SYBR Green DNA, 72 h; series mostly up to 28.7 µM
How it was run: as §1

[33] = test system: CP238; assay: as above; conditions: P. falciparum in erythrocytes, SYBR Green DNA, 72 h; series mostly up to 28.7 µM
How it was run: as §1

[34] = test system: CP247; assay: as above; conditions: P. falciparum in erythrocytes, SYBR Green DNA, 72 h; series mostly up to 28.7 µM
How it was run: as §1

[35] = test system: CP250; assay: as above; conditions: P. falciparum in erythrocytes, SYBR Green DNA, 72 h; series mostly up to 28.7 µM
How it was run: as §1

[36] = test system: CP252; assay: as above; conditions: P. falciparum in erythrocytes, SYBR Green DNA, 72 h; series mostly up to 28.7 µM
How it was run: as §1

Chain of Glucocorticoid receptor (Homo sapiens) (P04150 whole entry, looked up, the tested form may be a part): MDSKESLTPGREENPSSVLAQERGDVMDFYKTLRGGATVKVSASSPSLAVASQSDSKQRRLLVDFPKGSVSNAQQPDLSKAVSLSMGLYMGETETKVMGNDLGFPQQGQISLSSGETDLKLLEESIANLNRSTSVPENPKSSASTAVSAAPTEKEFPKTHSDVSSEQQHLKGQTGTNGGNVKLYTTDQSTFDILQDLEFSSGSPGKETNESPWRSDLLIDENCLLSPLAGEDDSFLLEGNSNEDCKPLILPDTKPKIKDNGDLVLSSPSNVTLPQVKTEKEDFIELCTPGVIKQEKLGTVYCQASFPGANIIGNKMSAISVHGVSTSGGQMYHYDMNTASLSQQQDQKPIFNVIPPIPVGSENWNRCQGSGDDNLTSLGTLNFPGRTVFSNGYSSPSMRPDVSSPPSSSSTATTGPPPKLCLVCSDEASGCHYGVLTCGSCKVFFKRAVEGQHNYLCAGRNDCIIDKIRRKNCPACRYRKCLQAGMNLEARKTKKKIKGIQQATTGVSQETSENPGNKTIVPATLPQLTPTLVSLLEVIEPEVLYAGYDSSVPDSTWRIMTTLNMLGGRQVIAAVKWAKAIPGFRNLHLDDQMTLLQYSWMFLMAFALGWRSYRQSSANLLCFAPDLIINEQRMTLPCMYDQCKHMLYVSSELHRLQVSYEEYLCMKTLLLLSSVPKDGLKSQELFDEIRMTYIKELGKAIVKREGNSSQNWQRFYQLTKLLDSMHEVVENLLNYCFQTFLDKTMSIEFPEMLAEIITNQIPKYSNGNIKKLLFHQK
Chain of 3',5'-cyclic-AMP phosphodiesterase 4B (Homo sapiens) (Q07343 whole entry, looked up): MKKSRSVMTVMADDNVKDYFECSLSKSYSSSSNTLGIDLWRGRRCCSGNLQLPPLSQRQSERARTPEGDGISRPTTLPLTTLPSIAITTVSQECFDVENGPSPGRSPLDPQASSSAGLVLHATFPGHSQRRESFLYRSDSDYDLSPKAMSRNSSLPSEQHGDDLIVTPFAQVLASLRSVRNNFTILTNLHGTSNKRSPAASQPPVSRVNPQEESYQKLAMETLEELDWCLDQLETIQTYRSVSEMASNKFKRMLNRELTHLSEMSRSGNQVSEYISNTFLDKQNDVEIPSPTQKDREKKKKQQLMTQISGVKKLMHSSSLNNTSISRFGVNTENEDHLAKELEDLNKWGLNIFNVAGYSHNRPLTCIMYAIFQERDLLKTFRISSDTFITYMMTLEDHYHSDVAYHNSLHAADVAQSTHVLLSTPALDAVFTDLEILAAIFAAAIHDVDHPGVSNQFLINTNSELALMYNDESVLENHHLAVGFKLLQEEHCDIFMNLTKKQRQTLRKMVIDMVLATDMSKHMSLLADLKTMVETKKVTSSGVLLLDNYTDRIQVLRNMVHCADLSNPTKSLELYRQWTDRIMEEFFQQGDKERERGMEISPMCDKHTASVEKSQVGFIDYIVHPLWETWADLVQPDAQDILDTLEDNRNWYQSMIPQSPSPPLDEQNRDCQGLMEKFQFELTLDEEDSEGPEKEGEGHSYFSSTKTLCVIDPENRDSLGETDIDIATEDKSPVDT
Chain of Luciferin 4-monooxygenase (Photinus pyralis) (P08659 whole entry, looked up): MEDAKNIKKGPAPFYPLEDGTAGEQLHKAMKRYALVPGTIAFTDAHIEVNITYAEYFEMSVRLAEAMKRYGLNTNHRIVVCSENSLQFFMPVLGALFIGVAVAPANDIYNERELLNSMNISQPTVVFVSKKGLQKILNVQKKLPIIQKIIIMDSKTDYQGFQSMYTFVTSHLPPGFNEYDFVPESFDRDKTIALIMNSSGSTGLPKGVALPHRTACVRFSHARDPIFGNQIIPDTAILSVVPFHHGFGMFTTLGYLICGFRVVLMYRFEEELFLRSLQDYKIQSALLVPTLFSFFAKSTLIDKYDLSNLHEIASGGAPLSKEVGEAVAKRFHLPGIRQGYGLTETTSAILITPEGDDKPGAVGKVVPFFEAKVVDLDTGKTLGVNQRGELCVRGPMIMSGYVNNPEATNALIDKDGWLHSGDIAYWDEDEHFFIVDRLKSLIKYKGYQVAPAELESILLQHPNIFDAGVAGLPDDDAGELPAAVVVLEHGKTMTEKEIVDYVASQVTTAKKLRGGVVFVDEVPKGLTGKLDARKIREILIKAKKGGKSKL
Chain of ATP-dependent 6-phosphofructokinase (Trypanosoma brucei brucei) (O15648 whole entry, looked up): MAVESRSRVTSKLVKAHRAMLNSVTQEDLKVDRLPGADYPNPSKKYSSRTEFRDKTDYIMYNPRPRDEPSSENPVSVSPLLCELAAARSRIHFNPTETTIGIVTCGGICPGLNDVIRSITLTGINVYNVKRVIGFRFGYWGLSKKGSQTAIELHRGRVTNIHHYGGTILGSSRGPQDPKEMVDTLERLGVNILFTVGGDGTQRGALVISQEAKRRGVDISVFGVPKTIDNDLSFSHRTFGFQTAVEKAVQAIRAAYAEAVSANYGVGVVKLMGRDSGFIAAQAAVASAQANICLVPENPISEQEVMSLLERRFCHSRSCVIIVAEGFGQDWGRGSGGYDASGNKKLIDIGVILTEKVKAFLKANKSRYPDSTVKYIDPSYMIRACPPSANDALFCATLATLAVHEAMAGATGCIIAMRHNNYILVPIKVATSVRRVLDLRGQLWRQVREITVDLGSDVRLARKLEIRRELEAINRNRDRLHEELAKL
Chain of Ubiquitin carboxyl-terminal hydrolase 1 (Homo sapiens) (O94782 whole entry, looked up): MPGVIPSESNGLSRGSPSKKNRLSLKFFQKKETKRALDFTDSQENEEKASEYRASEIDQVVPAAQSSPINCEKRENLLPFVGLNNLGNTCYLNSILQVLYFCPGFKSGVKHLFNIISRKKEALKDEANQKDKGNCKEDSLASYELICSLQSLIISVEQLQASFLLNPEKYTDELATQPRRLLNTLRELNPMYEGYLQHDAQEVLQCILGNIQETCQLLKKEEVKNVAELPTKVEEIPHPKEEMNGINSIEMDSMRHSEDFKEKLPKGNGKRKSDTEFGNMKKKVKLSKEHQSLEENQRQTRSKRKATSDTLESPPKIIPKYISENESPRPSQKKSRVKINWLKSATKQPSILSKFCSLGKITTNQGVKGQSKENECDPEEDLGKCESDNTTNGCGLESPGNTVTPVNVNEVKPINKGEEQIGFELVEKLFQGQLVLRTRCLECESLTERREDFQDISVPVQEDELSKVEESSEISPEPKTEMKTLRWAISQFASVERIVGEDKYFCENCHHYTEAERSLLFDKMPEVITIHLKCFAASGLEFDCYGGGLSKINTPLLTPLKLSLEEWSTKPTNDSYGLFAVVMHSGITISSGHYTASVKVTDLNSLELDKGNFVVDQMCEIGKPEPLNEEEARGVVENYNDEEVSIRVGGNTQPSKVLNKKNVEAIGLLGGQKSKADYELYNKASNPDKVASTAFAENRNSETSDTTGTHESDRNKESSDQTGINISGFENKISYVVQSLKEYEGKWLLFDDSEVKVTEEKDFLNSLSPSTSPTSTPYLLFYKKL
Chain of Lysosomal acid glucosylceramidase (Homo sapiens) (P04062 whole entry, looked up): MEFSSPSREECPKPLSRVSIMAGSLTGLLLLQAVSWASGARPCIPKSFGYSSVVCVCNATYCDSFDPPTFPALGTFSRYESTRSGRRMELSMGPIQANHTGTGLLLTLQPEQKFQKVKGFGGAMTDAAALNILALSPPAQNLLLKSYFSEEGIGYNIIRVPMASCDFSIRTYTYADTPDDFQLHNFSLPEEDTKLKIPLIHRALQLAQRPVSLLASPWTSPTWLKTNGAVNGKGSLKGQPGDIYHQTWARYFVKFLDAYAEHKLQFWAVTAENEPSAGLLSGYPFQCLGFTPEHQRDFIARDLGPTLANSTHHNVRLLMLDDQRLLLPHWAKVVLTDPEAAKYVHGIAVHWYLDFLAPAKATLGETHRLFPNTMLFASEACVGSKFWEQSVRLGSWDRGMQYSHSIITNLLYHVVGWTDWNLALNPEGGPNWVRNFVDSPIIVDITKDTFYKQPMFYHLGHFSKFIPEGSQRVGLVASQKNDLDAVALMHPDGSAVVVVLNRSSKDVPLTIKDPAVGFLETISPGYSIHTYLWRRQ

CC1(C)S[C@@H]2[C@H](NC(=O)Cc3ccccc3)C(=O)N2[C@@H]1C(=O)O
inactive: Potency [1] > 11.4 µM | activity change, negative = inhibition [2] 11.5% | activity change, negative = inhibition [3] 4.82% | activity, negative = inhibition [4] -4.4% | Potency [5] > 46 µM | Potency [6] > 9.22 µM | Potency [7] | Potency [8] | outcome [9] | Potency [10] | outcome [11] | Potency [12] | Potency [13] | outcome [14] | activity, negative = inhibition ([15]; parasite line A) 2.23% | activity, negative = inhibition ([15]; parasite line B) 9.91% | Potency [16] | Potency [17] | Potency [18] | Potency [19] | Potency [20] | Potency [21] | Potency [22] | Potency [23] | Potency [24] | Potency [25] | Potency [26] | Potency [27] | Potency [28] | Potency [29] | Potency [30] | Potency [31] | Potency [32] | Potency [33] | Potency [34] | Potency [35] | Potency [36]
